# Assay outcomes as filed in PubChem BioAssay.
# HEK cytotox – kills HEK 293 cells. Potency, µM (titrated, usually from 115 µM), most hits filed as inhibitors. hit rate 6.6% among 94,000. AID 1345083. HEK 293 viability, ATP luminescence (CellTiter-Glo), 48-72 h; also: nearly all actives have a fitted effect of over 60% in size
#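 CellTiter-Glo luminescence (cellular ATP) was read after 48 or 72 hr of compound exposure at 37 degree Celsius. Cells were HEK 293 plated at 250 cells/well.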
# hNpr1 antagonist – blocks ANP-stimulated signaling of human Npr1 receptor | hit rate 1.6% among 76,000 | P16066 | AID 1347048 | HEK293 hNpr1 GloSensor cGMP, ANP-stimulated luminescence | Potency, µM (series often up to 46.3 µM), usual class: inhibitors; calls by dose curve; also: nearly all actives have a fitted effect of over 60% in size
#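 HEK293 cells stably expressing human Npr1 and cGMP GloSensor pGS-40F, loaded 2 h with 2% GloSensor reagent, given compound 30 min at room temperature. Luminescence read before and 20 min after 0.1 nM hNppA.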
# FLuc inh – blocks purified firefly luciferase enzyme activity; P08659; purified P. pyralis luciferase, luminescence, biochemical; Potency, µM (titrated, usually from 115 µM), most hits filed as inhibitors; hit rate 2.5% among 76,000; also: nearly all actives have a fitted effect of over 65% in size
# Target sequence (P08659 whole entry, looked up): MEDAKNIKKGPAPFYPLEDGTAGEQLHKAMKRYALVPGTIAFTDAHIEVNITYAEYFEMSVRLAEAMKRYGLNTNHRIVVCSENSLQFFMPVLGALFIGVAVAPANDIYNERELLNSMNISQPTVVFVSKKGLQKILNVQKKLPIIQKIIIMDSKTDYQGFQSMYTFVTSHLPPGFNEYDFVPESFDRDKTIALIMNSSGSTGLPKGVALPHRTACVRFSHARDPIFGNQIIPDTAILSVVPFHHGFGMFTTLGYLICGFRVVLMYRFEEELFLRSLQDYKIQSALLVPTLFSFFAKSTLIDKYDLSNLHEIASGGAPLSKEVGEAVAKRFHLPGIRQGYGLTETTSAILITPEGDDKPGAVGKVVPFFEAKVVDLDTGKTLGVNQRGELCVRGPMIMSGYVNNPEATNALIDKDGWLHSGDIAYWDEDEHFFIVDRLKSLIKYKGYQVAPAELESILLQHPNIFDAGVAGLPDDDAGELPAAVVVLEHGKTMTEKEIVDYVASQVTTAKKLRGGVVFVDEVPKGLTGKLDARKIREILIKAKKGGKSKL
#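 Cell-free enzyme assay, 10nM P. pyralis luciferase, luciferin and ATP each at 10uM. Inhibition profiled over a 6-point titration, read as luminescence.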
# NIH3T3 tox – cytotoxic compounds in NIH 3T3 cells | NIH 3T3 viability, CellTiter-Glo ATP luminescence, 48-72 h | Potency, µM (doses to about 96.7 µM), actives largely listed as inhibitors | hit rate 4.3% among 94,000; also: nearly all actives have a fitted effect of over 55% in size
#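 Luminescent ATP readout (CellTiter-Glo, 10 min RT) after 48 or 72 hr compound exposure of NIH 3T3 cells seeded at 400 cells/well in 1536-well format; quantitative HTS.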
# Hits are given with their value; 0 = inactive; ? = inconclusive; - = no result shown; ! = not active in a repeat. Only some compounds are listed: those with a hit (about 11% of all), similar ones and a draw of the others. Unless noted, calls follow the shape of the dose curve; as a rule, active = well fitted curve in the direction sought with a large enough effect; inconclusive = small, poorly fitted or top-dose-only effect, or another doubt; inactive = no such curve, though single readings can be large; an effect the other way counts as inactive or inconclusive.
SMILES,HEK cytotox,hNpr1 antagonist,FLuc inh,NIH3T3 tox
COc1ccc(C(=O)NC2CCN(Cc3ccc(-c4cc(F)ccc4OC)cc3)C2)cc1 (centres undefined),22µM,-,-,18µM
Cc1ccc(-n2c(C3CCN(C(=O)COc4ccc(Cl)cc4)CC3)n[nH]c2=O)cc1,0,0,0,2.8µM
COc1cccc(-c2ccc(CN3CCCC(NC(=O)c4ccccn4)C3)cc2)c1 (centres undefined),25µM,-,-,?
Cc1ccc(CC(=O)N2CCC(n3cc(-c4nc(C)no4)nn3)CC2)cc1,0,0,0,0
Cn1ccc2cc(-c3ccc4ncn(Cc5ccccn5)c(=O)c4n3)ccc21,0,0,45µM,89µM
O=C(NCc1ccccc1)c1ccccc1OC1CN(Cc2cccc(F)c2)C1,28µM,0,0,?
CCCNC(=O)N1CCCCC1CCn1cc(-c2ccccc2)nn1 (centres undefined),0,-,-,0
NC(=O)Cc1c[nH]c2ncc(-c3ccc(F)cc3)cc12,0,0,?,?
CN1C(=O)c2cccn2CC1CNC(=O)c1[nH]nc2c1COc1ccccc1-2 (centres undefined),?,0,0,?
COc1ccccc1-c1cccc(CN2CCCC(C(=O)N3CCC(c4ccccc4)CC3)C2)c1 (centres undefined),39.8µM,-,-,?
COc1ccc(-c2cccc(C(=O)N3CCN(C(=O)c4ccc(C)cc4)CC3)c2)nn1,?,-,-,0
CCCn1c(C)cnc1CC1CCN(C(=O)c2ccc(OC)cc2OC)CC1,?,0,0,0
O=C(c1cc(Cl)ccc1Cl)N1CCN(c2cc(-c3cccs3)[nH]n2)CC1,45µM,?,0,?
O=C(NCc1cccc(F)c1)c1cnc2c(c1)N(Cc1ccccc1)CCC2,?,0,0,?
Cn1ccc(NC(=O)c2ccc3c(c2)NC(C)(CNCc2ccccc2)CO3)n1 (centres undefined),?,0,0,0
COc1ccc(-c2nc3c(c(-c4ccccc4)n2)CN(C(=O)c2ccccc2F)CC3)cc1,?,0,0,0
Cc1ccc(NC(=O)C2(CCO)CCN(c3ncccn3)C2)cc1 (centres undefined),0,0,0,0
Cc1cn2nc(C(=O)N3CCC(C)CC3)cc2c(N(C)Cc2ccccc2)n1,?,0,0,35.5µM
Cc1cccc(N2CCN(C(=O)c3noc(-c4ccc5c(c4)OCO5)n3)CC2)c1,?,0,22.4µM,?
O=C(NCc1ccccc1F)C1CCN(c2ccnc3ccnn23)CC1,15.8µM,-,-,?
c1ccc(CN(Cc2nc(-c3ccccn3)no2)CC2CC2)cc1,?,0,0,0
COc1ccc(CCNC(=O)c2ccc(Cn3ccn4nc5c(c4c3=O)CCCC5)cc2)cc1OC,40µM,?,0,?
O=C(COc1ccccc1)Nc1cccn2nc(C3CCC3)nc12,?,0,0,?
COc1cc(F)ccc1-c1cnc2n[nH]c(-c3ccc4c(c3)OCO4)c2n1,?,0,0,25µM
Cc1cnc(CCNC(=O)C2CCCC2)n1Cc1ccc(F)cc1,0,0,0,0
SMILES,HEK cytotox,hNpr1 antagonist,FLuc inh,NIH3T3 tox
O=C(O)CCn1ncc2cc(OC3CCN(C(=O)COc4ccccc4)CC3)ccc21,0,0,0,50µM
CC(=O)N1CCC(N2CC3(C2)C(=O)N(Cc2ccccc2Cl)C(=O)[C@@H]2C[C@@H](O)CN23)CC1,0,0,0,0
CN1CCN(Cc2ccc(Nc3cnc4ccc(-n5ccnc5)nn34)cc2)CC1,50µM,0,?,?
COc1ccc(S(=O)(=O)N2CCOC[C@H](Oc3ccc(C(F)(F)F)cn3)C2)cc1,100µM,?,0,?
O=C(c1ccc(Cl)nc1)N1CCCC(C(=O)N2CCCC(c3nc4ccncc4[nH]3)C2)C1 (centres undefined),0,-,-,0
N#Cc1ccc(CN2CCc3ncc(C(=O)NCCOc4ccccc4)n3CC2)cc1,70.8µM,?,0,?
COc1ccc(C(=O)Nc2nc3c(s2)C[C@@H]2[C@](C)(CO)[C@H](O)CC[C@@]2(C)[C@@H]3CC(=O)N(C)Cc2ccccc2)cc1,?,0,0,?
CC1(O)CCCN(c2ccc(-c3nc(CCCc4ccccc4)no3)cn2)C1 (centres undefined),31.6µM,?,35.5µM,?
CSCCNC(=O)c1cc(Br)cn2ccnc12,0,0,45µM!,0
Fc1ccc(CN2CCOC[C@H]2c2ncc(-c3cccc(Cl)c3)[nH]2)cc1,?,?,0,70.8µM
Cn1cc(-c2ccc3c(n2)CN(Cc2ccccc2)C(=O)CO3)cn1,?,0,0,39.8µM
Cc1ccc(C(CC(=O)N2CCCCC2)c2cn(C)c3ccccc23)cc1 (centres undefined),50µM,0,0,?
COc1ccc(-c2cc(N3CCCC(NC(=O)c4cc5ccccc5[nH]4)C3)n[nH]2)cc1 (centres undefined),?,0,8.9µM,?
CN1Cc2nc(-c3cnn(Cc4ccccc4)c3)ccc2OCC1=O,?,0,0,?
CN1CCC(N2CCN(C(=O)c3cc4cn(C5CC5)cc4s3)CC2)CC1,0,0,0,0
COC(=O)[C@@H]1Cc2c([nH]c3ccccc23)[C@H]2C[C@H](NCCCn3ccnc3)C[C@@H](c3ccccc3F)N21,?,0,0,5µM
COc1cccc(CNC(=O)C2Cn3cccc3C(=O)N2Cc2cccnc2)c1 (centres undefined),0,0,0,0
COc1ccc(C(=O)N2CCN(c3ccc4nnc(C)n4n3)CC2)cc1,0,-,-,0
COc1cc(CNC(=O)[C@@H]2C[C@H](c3ccc(F)cc3)N(Cc3csc(C)n3)C2)cc(OC)c1,?,0,0,?
COc1cccc(-c2noc(CCCc3nc(C4CCOC4)no3)n2)c1 (centres undefined),0,0,0,0
CCOC(=O)C1CCCN(C(=O)CC(c2ccc3c(c2)OCO3)c2cn(CC)c3ccccc23)C1 (centres undefined),?,0,0,40µM
O=C(O)CCn1ncc2cc(OCc3ccc(-c4cncnc4)cc3)ccc21,0,0,50µM,45µM
CC(C)(C)C(=O)N1CCCC(C(=O)N2CCC3(CC2)CC(=O)Nc2ccccc2O3)C1 (centres undefined),?,-,-,0
CC(C)n1cc(C(=O)NCc2cccnc2Oc2ccc(F)cc2F)cn1,?,0,0,?
CCc1[nH]c2ccc(CNC(=O)C3CC(=O)Nc4ccccc43)cc2c1C (centres undefined),?,0,18µM,?
SMILES,HEK cytotox,hNpr1 antagonist,FLuc inh,NIH3T3 tox
COC[C@H]1NC(=O)CC[C@H]1C(=O)Nc1ccc(N2CCOCC2)cc1,0,0,0,0
CN(C)c1ccc(CN2CC[C@H](c3nc4ccc(C(F)(F)F)cc4[nH]3)C2)cc1,32µM,?,0,32µM
COc1ccccc1CNC(=O)C[C@@H]1CCNC[C@@H]1Cc1cc(CSc2ccccc2)on1,?,0,0,79µM
CN(C)CC1(O)CCCN(Cc2cc3ccccc3n2C)C1 (centres undefined),?,0,0,?
COc1ccc(CC2CCOC3(CCN(C(=O)c4cc5ccccc5[nH]4)CC3)C2)cc1 (centres undefined),31.6µM,0,0,?
O=C([C@H]1CCCN1C(=O)c1ccccc1F)N1CCCC(c2nc3ccncc3[nH]2)C1 (some centres undefined),0,-,-,0
CC(=O)N1CCN([C@H]2[C@@H]3OC[C@@H](O3)[C@@H](NC(=O)Nc3ccccc3)[C@@H]2O)CC1,0,0,0,0
